This is an account of results in PubChem BioAssay.

The source made the active and inactive calls.
Note: test concentration not given here.

A short description of one assay: basal 3T3-L1 adipocyte mitochondrial potential changes, profiling panel, cell-based, JC-1 fluorescence, 3T3-L1 adipocytes, 24 h, 100 nL compound (AID 1168). Particulars: JC-1 mitochondrial fluorescence, higher = more signal, called active from +8 up or from −8 down.
Regarding `C=CCN1C(=O)[C@]2(O[C@H](CCO)[C@@H]([Si](C)(C)c3ccc(OC)cc3)[C@@H]2C)c2ccccc21`, the z-score is -0.0442 (inactive).

Regarding `COC(=O)[C@]1(CO)N=C(c2ccc(OCCCO)cc2)O[C@@H]1c1ccccc1CN=[N+]=[N-]`, the z-score is 0.039 (inactive). The same measure, in the same setting: under `COc1cccc(OC)c1C(=O)O[C@H]1[C@@H]2OC(=O)[C@H](Cc3cccc(Br)c3)C/C=C/C[C@@H](Cc3cccc(Br)c3)C(=O)O[C@H]2[C@@H](OC)O[C@@H]1CO` stands -0.819 (inactive); under `COCCOC(=O)N1C(=O)[C@@]2(c3cc(C#CC4(O)CCCCCC4)ccc31)[C@H](C(=O)NC[C@H](O)c1ccccc1)[C@H]1C(=O)O[C@H](c3ccccc3)[C@H](c3ccccc3)N1[C@@H]2c1ccc(O)cc1`, -0.11 (inactive); under `O=C1C2C=CC(C(O)c3ccc([N+](=O)[O-])cc3)N(Nc3ccccc3)C2C(=O)N1c1ccccc1` (stereo not given), -0.886 (inactive). On to `C=C(CCCC)C(=O)CC[C@H](OC(C)=O)c1ccccc1OCCO`, for which the z-score is 0.98 (inactive). For the compound `C=C(COC)/C(=C/C[C@H](OC(=O)c1ccncc1)c1ccc(OCCO)cc1)c1cc(C(=O)OC)ccc1OC`, the z-score is -0.4 (inactive). Regarding `COC(=O)[C@@]1(Cc2ccc(OC)cc2)[C@@H]2[C@@H](CC(=O)[C@H]2CC(=O)C(=O)N2CCCC2)CN1C(=O)c1ccccc1`, the z-score was -1.62 (inactive).

Turning to `CCOC(=O)C[C@H]1[C@H](OC(=O)c2ccc(-c3ccccc3)cc2)[C@@H](NC(=O)CC(C)C)c2cc(OCCCO)ccc2N1C(=O)Cc1ccc(OC)cc1`, the z-score was -1.43 (inactive).

As for `C=CCN1C(=O)[C@]2(O[C@H](CCn3cc([C@H](O)c4ccccc4)nn3)[C@@H]([Si](C)(C)c3ccc(OC)cc3)[C@@H]2C)c2cc(N3C(=O)c4cccc5cccc3c45)ccc21`, the z-score is 1.19 (inactive).

The nature of a further assay: basal RPMI8226 mitochondrial membrane potential changes, profiling panel, cell-based, JC-1 fluorescence, 24 h, 100 nL compound (AID 1169). The settings on record: RPMI8226 myeloma, JC-1 mitochondrial potential fluorescence, higher = more signal.
With `CCCC[C@@H](O)C1=C(COC)Cn2c(=O)n(-c3ccccc3)c(=O)n2[C@H]1CO`, the z-score is -0.197. `CCN(CC)c1ccc(N2CC=CC34O[C@@H]5C=CCOC(=O)[C@@H]5[C@H]3C(=O)N(CCCO)[C@@H]4C2=O)cc1` (stereo not given in full) displayed a z-score of 0.19. In the case of `COCCOC(=O)N1C(=O)[C@@]2(c3cc(C#CCC(C(=O)OC)C(=O)OC)ccc31)[C@H](c1ccc(OCCO)cc1)N1[C@H](c3ccccc3)[C@H](c3ccccc3)OC(=O)[C@H]1[C@@H]2C(=O)N1CCCCCCC1`, the z-score was -0.635. On to `CCOC(=O)C1=CC[C@@H](c2ccc(F)cc2)N(S(=O)(=O)c2ccc(C)cc2)[C@H]1c1ccc([N+](=O)[O-])cc1`, for which the z-score was 0.235.

With `COC(=O)c1c(CC[C@@H](CO)NC(=O)N[C@@H](Cc2ccccc2)Cn2cc(-c3cncn3C)nn2)oc(C(C)=O)c1C(=O)OC`, the z-score is -0.442. `O=C(NCCO)C1=C[C@H](Oc2ccccc2I)[C@@H](O)[C@H](NCc2ccc(F)cc2)C1` registered a z-score of 0.391.

`CCCCN1CC=CC23O[C@@H]4/C=C\CCC(C)OC(=O)C4[C@H]2C(=O)N(C(C)CO)[C@@H]3C1=O` (stereo not given in full): the z-score is -0.726. The same measure, in the same setting: under `CC(C)C[C@@H]1NC(=O)C([C@@H](C)OCc2ccccc2)NC(=O)[C@@]23C(=O)N[C@@H](Cc4ccccc4)C2[C@H](C)[C@@]2(C)O[C@H]2C3/C=C/CC/C=C/CNC1=O` (stereo not given in full) stands -0.478. Turning to `COCCOC(=O)N1C(=O)[C@@]2(c3cc(C#CCCO)ccc31)[C@H](C(=O)N1CCc3cc(OC)c(OC)cc3C1)[C@H]1C(=O)O[C@H](c3ccccc3)[C@H](c3ccccc3)N1[C@@H]2c1ccccc1OCCO`, the z-score was -0.647.

Compound `COc1ccc([Si](C)(C)[C@H]2[C@H](CC(=O)N3Cc4ccccc4C[C@H]3CO)O[C@@]3(C(=O)N(Cc4cccc(N5C(=O)c6cccc7cccc5c67)c4)c4ccccc43)[C@@H]2C)cc1` returned a z-score of -1.19. As for `CN1C(=O)C2C(C1=O)C1C=C(c3ccc(CO)cc3)C2C(c2cccs2)N1C` (stereo not given), the z-score was -0.492. Regarding `CC(C)CNC(=O)[C@@]1(C)c2ccccc2C(=O)N(Cc2cc(F)cc(C(F)(F)F)c2)[C@H]1c1ccc(CO)cc1`, the z-score was -0.638. `COc1ccc([Si](C)(C)[C@H]2[C@H](CCO)O[C@@]3(C(=O)N(Cc4ccc(N5CCOC5=O)cc4)c4ccccc43)[C@@H]2C)cc1`: the z-score is -0.992.

Take `CCCC=C(CCC)[C@@H](NC(=O)c1ccco1)c1ccc(C(=O)OC)cc1`: the z-score was -0.736.

`CO[C@H]1O[C@H](CO)[C@@H](OC(=O)Nc2ccc(C(F)(F)F)cc2)[C@H](OC(=O)Nc2ccccc2-c2ccccc2)[C@@H]1OC(=O)Nc1ccccc1-c1ccccc1`: the z-score is -0.172.
